Source: PubChem
KB-V1 cytotox: KB-V1 MDR subline cytotoxicity. Potency, µM (titrated, usually from 46.1 µM), most hits filed as cytotoxic. KB-V1 MDR cells viability, CellTiter-Glo, 72 h. actives 3.4% (n = 400,000). AID 1347076; further: on the % scale 0 is the no-effect control and ±100 the full control effect; nearly all actives have a fitted effect of over 60% in size
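KB-V1, DMEM (no phenol red) + 10% FBS; cpd pin-transferred, titration series; 72 h, 37 degrees C; CellTiter-Glo, luminescence. Data normalized, curve-fit.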
MCF10A rereplic: DNA re-replication induction in MCF 10a cells | Potency, µM (series often up to 46.1 µM), without a hit: at the highest dose activity, positive = re-replication, usual class: activators | actives 2.9% (n = 350,000) | MCF 10A DNA re-replication, Hoechst nuclear intensity, 48 h; further: % of control where 0% means no effect; nearly all actives have a fitted effect of over 50% in size
SW480 rerep: DNA re-replication induction in SW480 cells | SW480 DNA re-replication, Hoechst DNA content imaging, 48 h | Potency, µM (highest dose often 46.1 µM), inactives show at the highest dose re-replication activation, actives largely listed as activators | actives 1.8% (n = 340,000) | AID 624297; further: % of control where 0% means no effect; nearly all actives have a fitted effect of over 55% in size
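SW480 cells exposed to compounds for 48 hr at 37 C, 5% CO2, then Hoechst-stained 40 min. Nuclear DNA content imaged by fluorescence scanning (405 nm excitation, 500-530 nm emission); re-replication scored as increased high-intensity nuclei.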
ELG1 DNA repair: blocks ELG1-dependent DNA repair in HEK293T cells; HEK293T ELG1-luciferase reporter, luminescence, 16 h; DNA damage induced by 5-fluorouridine; Potency, µM (titrated, usually from 46.1 µM), without a hit: top-dose activity change, negative = inhibition, actives largely listed as inhibitors; actives 2.3% (n = 330,000); further: on the % scale 0 is the no-effect control and ±100 the full control effect; nearly all actives have a fitted effect of over 55% in size
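Quantitative HTS, concentration-response format. 2,000 cells/well co-treated with 5-fluorouridine and compound, 16 hr in 5% CO2 at 37 °C; ONE-Glo luminescence read after 30 min.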
KB-3-1 cytotox: KB-3-1 parental cell cytotoxicity. KB-3-1 viability, CellTiter-Glo ATP luminescence, 72 h. Potency, µM (doses to about 46.1 µM), hits mostly cytotoxic. actives 1.4% (n = 400,000). AID 1347075; further: on the % scale 0 is the no-effect control and ±100 the full control effect; nearly all actives have a fitted effect of over 60% in size
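Cells are dispensed, compounds pinned in, plates held at 37 °C for 72 h, then CellTiter-Glo is added and luminescence read after 10 minutes. Cell line: parental KB-3-1 in phenol-red-free DMEM, 10% FBS.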
An asterisk follows results filed as active; i = inactive; ? = inconclusive; / = not tested or not shown; [ ] = remark or other dose. Rows were chosen to be rich in hits. Some 8.1% of all compounds tested hit in one or more screens of this group. The call rests on the fitted dose curve; in most records, active means well fitted curve in the direction sought with a large enough effect; inconclusive means small, poorly fitted or top-dose-only effect, or another doubt; inactive means no such curve, though single readings can be large; an effect the other way counts as inactive or inconclusive. Potency means the concentration at half of the fitted maximal effect.

SMILES	KB-V1 cytotox	MCF10A rereplic	SW480 rerep	ELG1 DNA repair	KB-3-1 cytotox
O=C(Nc1ccc2snnc2c1)Nc1cccc2ccccc12	?	?	-4%	?	21µM*
CCN1CCC(NCCc2ccc(F)cc2)CC1	i	18µM*	-3%	-4%	i
Cc1ccc(S(=O)(=O)N2CCN(CC(=O)Nc3ccc([N+](=O)[O-])cc3)CC2)cc1C	18µM*	-13%	-81%	?	i
CCS(=O)(=O)c1ccc(O)c(NC(=O)Nc2ccccc2)c1	i	-7%	1%	14%	i
O=C(NCC(c1ccco1)N1CCN(c2ccc(F)cc2)CC1)C(=O)NC1CCCC1 (stereo not given)	i	2%	-40%	4%	i
CC(C)(C)c1ccc2c(c1)OC(C(=O)N/N=C\c1ccncc1)CO2 (stereo not given)	?	-13%	-23%	15µM*	?
CO[C@H]1CN(C)C(=O)c2ccc(NC(=O)NC(C)C)cc2OC[C@H](C)NC[C@H]1C	i	/	/	/	i
CCN(CCCNC(=O)C1CCN(S(=O)(=O)CC)CC1)c1ccccc1	i	2.9µM*	10%	-7%	i
Cc1cccc(NC(=S)NC(=O)/C=C/c2ccco2)c1	5.2µM*	?	2.1µM*	?	4.6µM*
CN(C)c1ccc(/C=C/c2cc[n+]([O-])c3ccccc23)cc1	?	/	/	/	i
CC(C)(C)c1ccc(S(=O)(=O)N2CCN(CCC#N)CC2)cc1	i	0%	-1%	21%	i
CC1CCC/C(=C(\C#N)c2nc(-c3cc4ccccc4oc3=O)cs2)C1 (stereo not given)	8.2µM*	16%	-2%	?	?
COc1ccc(-c2cc3nc(C)c(CCC(=O)N4CCN(c5ccccc5)CC4)c(C)n3n2)c(OC)c1	?	/	/	/	i
Cc1ccccc1C(=O)NCCN1CCOCC1	?	0.58µM*	-18%	?	i
CSc1ccccc1OCc1cc(C(=O)N(C)Cc2ccc(C)o2)no1	i	10%	?	?	i
CCCNS(=O)(=O)c1cccc(C(=O)NNC(=O)c2cc(C)oc2C)c1	i	-2%	1%	?	i
COC(=O)CNC(c1ccccc1)c1cc(Br)ccc1NC(=O)OCc1ccccc1 (stereo not given)	?	2%	-2%[9.22 µM]	-6%	i
CC(NC(=O)COC(=O)c1ccc(CO)cc1)C1CC2CCC1C2 (stereo not given)	i	1%	-12%	20%	i
COc1ccc(CN(C)C(=O)COC(=O)c2cc([N+](=O)[O-])ccc2N2CCCC2)c(OC)c1OC	i	13%	2%	15µM*	?
CCOC(=O)c1nnc(-c2ccccc2)nc1Sc1c(Cl)cccc1Cl	i	15µM*	?	3%	i
COc1ccc(-n2c(-c3ccc(Br)cc3)c[n+]3c2CCC3)cc1	i	?	2%	1.8µM*	4.1µM*
Cc1ccc2nc(SCC(=O)c3ccc4c(c3)OCO4)[nH]c2c1	i	-2%	-3%	-10%	i
Cc1cccc(OCCNc2cc(N3CCN(C)CC3)ccc2[N+](=O)[O-])c1	16µM*	25%	?	-6%	?
COc1ccccc1-c1cn(CC[C@H]2CC[C@@H](NS(=O)(=O)c3ccccc3C)[C@@H](CO)O2)nn1	i	/	/	/	i
CCCN=C(C)c1c(-c2ccccc2)[nH]n(-c2nc3ccccc3s2)c1=O	8.2µM*	27%	11%	?	i
SMILES	KB-V1 cytotox	MCF10A rereplic	SW480 rerep	ELG1 DNA repair	KB-3-1 cytotox
Cc1ccc2nc(SCC(=O)N3CCCc4ccccc43)nc(=O)n2c1	18µM*	-2%	-8%	/	i
C=CCN(c1ccc(C(=O)Nc2ccc3c(c2)OCO3)cc1)S(C)(=O)=O	i	-12%	-3%	13µM*	i
COc1cccc2c1C(=O)c1c(O)c3c(c(O)c1C2=O)C[C@@](O)(C(=O)CO)C[C@@H]3O[C@H]1C[C@H](N)[C@H](O)[C@H](C)O1	/	-1%	-14%	?	?
CC(=O)Nc1cc(C(=O)N2CCc3ccccc3C2)ccc1Sc1ccc(Cl)cc1	i	23µM*	8%	-10%	i
Cc1nn(-c2ccccc2)cc1/C=N/NC(N)=S	16µM*	?	-3%[9.22 µM]	?	?
COc1ccc2oc(-c3ccc(C)c(NC(=O)c4ccc(-c5ccccc5[N+](=O)[O-])o4)c3)nc2c1	?	/	/	/	i
COc1ccc(CCNC(=O)c2cc3c(-c4ccc(OC)c(OC)c4)nn(C)c3s2)cc1OC	?	/	/	/	i
COc1ccc(-c2nc(C)c(CCNS(=O)(=O)c3cc(Cl)ccc3Cl)s2)cc1	21µM*	/	/	/	15µM*
Cc1cc(Br)c(OCC(=O)NN)c2c1CCC2	?	15µM*	31%	-14%	i
c1ccc(CN2CCN(CCOCCOc3cccc4ccccc34)CC2)cc1	?	?	4%	18µM*	i
COc1ccc(-c2cc(NC(C)=O)c3ncc(-c4ccc(OC)c(OC)c4)n3c2)cc1OC	12µM*	/	/	/	?
CCCC(=O)N1CCC1(C)C(=O)NS(=O)(=O)c1ccc(C(C)(C)C)cc1 (stereo not given)	i	/	/	/	i
CCc1nc(Nc2ccc(OC)c(OC)c2)c2nnn(Cc3ccccc3Cl)c2n1	?	?	-1%	13µM*	i
NC1(CO)COC(c2ccccc2)OC1 (stereo not given)	i	/	/	/	i
COc1nc(N2CCCCCC2)nc(N2CCCCCC2)n1	15µM*	18µM*	19%	-1%	?
O=C(CCl)N1c2ccccc2SCC1c1ccccc1 (stereo not given)	i	7.3µM*	15µM*	?	?
Cc1cc(C(=O)N2CCCC(C(=O)c3ccc(Oc4ccccc4)cc3)C2)n[nH]1 (stereo not given)	i	-2%	?	?	i
COc1cc2c(C(=O)N3CCN(C)CC3)c(C)oc2cc1Br	?	?	-11%	-5%	i
COc1cccc(OC)c1C1=CC(=O)C[C@H](c2ccc3c(c2)OCO3)C1	i	?	?	9.2µM*	i
COc1ccc(C(=O)Nc2ccc3[nH]c(-c4cccc(OC)c4)cc(=O)c3c2)cc1	i	0.58µM*	0.65µM*	2%	0.73µM*
N#C/C(=C/c1ccc(N2CCCCC2)cc1)c1cccc(F)c1	?	6%	1%	?	i
COc1ccc(NC(=O)c2ccccc2OCC(=O)Nc2ccc(Br)cc2)cc1	i	/	/	/	i
O=C(CNCC1CCCO1)Nc1ccc(N2CCCCCC2)cc1 (stereo not given)	21µM*	-3%	7%	13%	i
CCOC(=O)N1CCC(NC(=O)C2CCCN(Cc3nc(-c4cccc(C)c4)oc3C)C2)CC1 (stereo not given)	?	?	0%	?	i
Clc1ccccc1Cn1nnc2c(Nc3ccccc3)ncnc21	i	13µM*	-2%	-6%	i
